From PubChem
This is a sample that favours compounds with a hit; in the whole collection about 5.4% have one here.
PNC assembly inh = inhibitors of perinucleolar compartment assembly; PC3M PTB-GFP, PNC prevalence imaging, 16 h; stronger effect = lower value; activity change (PNC), negative = inhibition, % at 10 µM; 140,000 compounds, 3.1% hits; AID 2417;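 active = readout at or below -70, meaning at least 70% loss of cells showing the perinucleolar compartment, a nuclear body marking cancer cells; inconclusive = readout between -30 and a set limit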
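Compounds are pinned in duplicate onto adhered PC3M cells stably expressing GFP-tagged PTB and incubated 16 h at 37 C. Cells are then fixed, nuclei stained with Hoechst, and PNC-positive cells counted.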
ALOX15B inhib = 15-hLO-2 (ALOX15B) enzyme inhibition; 110,000 compounds, 0.56% hits; AID 881; purified 15hLO-2, xylenol orange hydroperoxide absorbance; Potency, µM (doses to about 57.1 µM), hits mostly inhibitors; also: nearly all actives have a fitted effect of over 60% in size
Target sequence (O15296 whole entry, looked up): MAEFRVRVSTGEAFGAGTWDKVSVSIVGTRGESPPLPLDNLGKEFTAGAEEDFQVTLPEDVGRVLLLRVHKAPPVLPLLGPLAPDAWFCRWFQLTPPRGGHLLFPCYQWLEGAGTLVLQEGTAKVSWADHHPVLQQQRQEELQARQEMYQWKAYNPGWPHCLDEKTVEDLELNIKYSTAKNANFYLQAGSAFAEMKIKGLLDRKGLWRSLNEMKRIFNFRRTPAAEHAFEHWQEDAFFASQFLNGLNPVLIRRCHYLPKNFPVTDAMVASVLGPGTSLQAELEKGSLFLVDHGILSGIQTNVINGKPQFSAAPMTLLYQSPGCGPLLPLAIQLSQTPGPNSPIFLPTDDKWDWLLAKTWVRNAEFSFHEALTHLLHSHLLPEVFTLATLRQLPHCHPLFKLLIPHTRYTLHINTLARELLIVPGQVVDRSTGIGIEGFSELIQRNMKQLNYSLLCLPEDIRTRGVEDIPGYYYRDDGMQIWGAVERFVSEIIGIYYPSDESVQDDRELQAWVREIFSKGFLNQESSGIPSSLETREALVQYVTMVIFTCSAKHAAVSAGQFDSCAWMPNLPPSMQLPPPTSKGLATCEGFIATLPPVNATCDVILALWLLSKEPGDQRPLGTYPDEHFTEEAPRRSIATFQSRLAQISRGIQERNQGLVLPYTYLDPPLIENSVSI
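Purified human 15hLO-2 (50 nM final) preincubated with compounds 15 min at room temperature in 25 mM Hepes pH 7.5, 0.01% Triton X-100, then 45 uM arachidonic acid added for 90 min; hydroperoxide detected via ferrous/xylenol orange, 573/405 nm absorbance ratio.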
12-hLO inh = 12-hLO (ALOX12) enzyme inhibition. P18054. purified 12-hLO, xylenol orange hydroperoxide absorbance. Potency, µM (top dose mostly 57.1 µM), most hits filed as inhibitors. 150,000 compounds, 0.12% hits. AID 1452; also: nearly all actives have a fitted effect of over 55% in size
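Lipoxygenase turnover measured by absorbance at 573 and 405 nm after Fe-XO development. Human 12hLO 150 nM, arachidonate 40 uM, pH 7.0 Hepes buffer with detergent; 15 min compound preincubation, 30 min reaction.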
IMPase Li cell = membrane-permeable IMPase blocker, potentiated with lithium; Potency, µM (titrated, usually from 59.4 µM), usual class: inhibitors; 210,000 compounds, 0.35% hits; CHO-M1 cells, IP1 TR-FRET (IP-One), carbachol + lithium;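 also: IP1 builds up when IMPase is blocked and the TR-FRET signal falls; nearly all actives have a fitted effect of over 50% in size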
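CHO-M1, 2000 cells/well, 16–30 h culture; cpd + low Li+, 30 min 37C; lysis with d2-IP1/Eu-anti-IP1 Ab, 10 min RT; TR-FRET 665/620 ratio and 620 channel; AC50 via Hill.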
IMPase inh = membrane-permeable compound that blocks inositol monophosphatase. P97697. CHO-M1 cells, IP1 accumulation, HTRF TR-FRET ratio. inhibition (IP1 accumulation), % at 46.1 µM. 120,000 tested, under 10 active. AID 901; active = well fitted curve in the direction sought with a large enough effect in the signal ratio, not every such curve was filed as active; inconclusive = small, poorly fitted or top-dose-only effect, or a change in a side signal; inactive = no such curve, though single readings can be large or run the other way; the % refers to the signal ratio;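 also: cells stimulated with carbachol in lithium chloride buffer; higher means more IMPase inhibition seen as more IP1 and lower FRET ratio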
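Cellular IMPase inhibition is scored as a rise in cytosolic IP1, detected by competitive TR-FRET between d2-labelled IP1 and a europium anti-IP1 antibody. M1-expressing CHO cells were stimulated with carbachol for 30 min at 37C, with lithium (50 mM LiCl) present in the buffer.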
HPGD block = blocks human HPGD enzyme activity; 150,000 compounds, 4.3% hits; purified HPGD, NADH fluorescence kinetic, PGE2 substrate; P15428; Potency, µM, most hits filed as inhibitors; AID 894; active = well fitted inhibition curve with a large enough effect, not every such curve was filed as active; inconclusive = small, poorly fitted or top-dose-only effect, or another doubt; inactive = no such curve, though single readings can be large or run the other way
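NADH formation kinetics: reaction with 30 uM PGE2 and 1 mM NAD+ (final), 20 nM enzyme, Tris-HCl pH 8 with Tween 20, after 15 min compound preincubation at room temperature. Fluorescence change, last versus first of five reads.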
A number is an active result; n = inactive; u = inconclusive; x = no result given; [ ] = another dose, or the depositor's remark. Unless noted, calls follow the shape of the dose curve; as a rule, active = well fitted curve in the direction sought with a large enough effect; inconclusive = small, poorly fitted or top-dose-only effect, or another doubt; inactive = no such curve, though single readings can be large; an effect the other way counts as inactive or inconclusive.

SMILES	PNC assembly inh	ALOX15B inhib	12-hLO inh	IMPase Li cell	IMPase inh	HPGD block
COC(=O)C1=C(C(=O)OC)[C@@H]2N(Cc3ccccc3)c3ccccc3[C@@]23C[C@@H](C(=O)OC)N(S(=O)(=O)c2ccc(OC)cc2)C3=N1	x	x	n[11.4 µM]	n	x	n
Cc1noc(C)c1C(=O)N1CCC2(CCCN(C(=O)Nc3cccc(F)c3)C2)CC1	x	n	n	n	x	n
COc1ccc(-n2c(N)c(C(=O)NCc3ccco3)sc2=S)cc1	n	n	n	n	n	u
O=C(NCc1ccccn1)c1ccc(Br)s1	n	n	n	n	n	u
Cc1ccc(N=C2NC(=O)CC(C(=O)Nc3cc(C(F)(F)F)ccc3Cl)S2)cc1 (stereo not given)	x	x	x	x	n	x
S=c1[nH]nc(-c2cccnc2)n1/N=C/C=C/c1ccccc1	u	x	n	n	x	13µM
CCOc1ccc2nc(SCCNS(=O)(=O)c3ccccc3)sc2c1	-113.0	x	n	n	x	n
O=C(CC12CC3CC(CC(C3)C1)C2)NCc1ccncc1	-84	n	n	n	n	n
O=C(Nc1ccccc1)c1ccccc1N=Cc1cccc(O)c1	x	x	x	n	x	x
COc1ccccc1NC(=S)NC(=O)CCCOc1ccc(Cl)cc1Cl	n	20µM	u	n	n	n
CCCC(=O)Nc1ccc(OCC(=O)OC)cc1	n	n	n	n	n	n
Cc1cc(C)c2c(N)c3cccc(C)c3nc2n1	-92	x	n	n	x	u
O=C(c1ccc(Cl)cc1)n1nc(-c2ccccc2)nc1NCc1ccco1	x	x	x	x	n	x
CCN1CCN(C(=O)c2ccc(CN(c3ccccc3)S(=O)(=O)c3ccccc3)cc2)CC1	u	x	n	n	x	14µM
COc1ccc(C)cc1NC(=O)N1CCCc2ccccc21	x	x	x	25µM	x	x
O=S(=O)(O)c1ccc2c(N=Nc3cccc4ccccc34)c(O)c(S(=O)(=O)O)cc2c1	x	n[11.4 µM]	n[11.4 µM]	n	x	n
Cc1ccc(-n2c(-c3nn(C)cc3Cl)n[nH]c2=S)cc1	n	x	n	n	x	n
O=C(NC(=S)Nn1cnnc1)c1cccc(Br)c1	n	x	n	n	x	22.4µM
Cc1c(NC(=O)c2ccc3c(c2)C(=O)N(CC2CCCO2)C3=O)cccc1C(=O)O (stereo not given)	-81.3	n	n	n	n	n
CCCC[C@@H]1C[C@H]1C(NC(=O)c1ccco1)c1ccc(Cl)cc1 (stereo not given in full)	x	n	n	n	x	n
O=C(O)CCc1c2ccc(=O)c(O)c-2oc2c(O)c(O)ccc12	x	u	n[11.4 µM]	n	x	2.8µM
CCn1c2c(c3cc(Br)ccc31)CCC/C2=N\O	n	n	n	11.2µM	u	n
CC(C)(C)NC(=O)c1ccc2nsnc2c1	-110	x	n	n	x	n
Cc1cc(C(=O)O)cc(S(=O)(=O)N2CCOCC2)c1C	-86.9	n[11.4 µM]	n	n	n[1.84 µM]	n
C[C@@]12CC[C@@H]3[C@@H](CC[C@H]4C[C@@H](O)CC[C@]43C)[C@H]1CC[C@@H]2c1cc(C(F)(F)F)n[nH]1	x	n[11.4 µM]	n[11.4 µM]	n	x	n
SMILES	PNC assembly inh	ALOX15B inhib	12-hLO inh	IMPase Li cell	IMPase inh	HPGD block
NC(=O)C1=CN([C@@H]2O[C@@H](COP(=O)(O)OP(=O)(O)OC[C@@H]3O[C@H](n4cnc5c(N)ncnc54)[C@@H](OP(=O)(O)O)[C@@H]3O)[C@H](O)[C@@H]2O)C=CC1	x	n	u	x	n	x
O=C1CCCN1Cc1ncnn1-c1ccccc1	-100	x	n	n	n	n
CCOC(=O)c1cc(-c2ccccc2)sc1NC(=S)Nc1cc(C)ccn1	n	10µM	n	n	n	n
O=c1cc(C(F)(F)F)nc(-c2ccccc2)[nH]1	u	n	n	n	n	14µM
Cc1ccc(COc2ccc3oc(-c4ccccc4)c(C(=O)O)c3c2)cc1	x	x	x	x	n	x
Cc1ccc(C)c(NC(=O)Cn2cc(C(=O)C3CCCCC3)c3ccccc32)c1	x	x	x	x	n	x
Cc1ccc(-c2nnc3n2N=C(c2ccccc2Br)CS3)cc1	n	n	n	n	n	22µM
Cc1cccc(N2CCN(C3(c4ccccc4)C(=O)c4ccccc4C3=O)CC2C)c1 (stereo not given)	x	x	x	x	n	x
COC(=O)C1=C(C)NC(=S)NC1/C=C/c1ccccc1 (stereo not given)	x	x	x	n	x	x
COc1cccc(-c2cc(C(=O)N3CCCc4ccccc43)no2)c1	n	n	n	n	n	n
CCOc1c(OC(C)=O)ccc(/C=C2\N=C(SCC)SC2=O)c1[N+](=O)[O-]	n	u	n	n	n	10µM
O=C(CCSCc1cccc(Cl)c1)NCCc1ccccc1	n	x	n	n	n	8.9µM
